Only some compounds are listed: those with a hit (about 2.4% of all), similar ones and a draw of the others.
GLS inhibitor – inhibitors of human glutaminase (GLS); O94925; GLS enzymatic activity, qHTS titration; Potency, µM (highest dose often 45.5 µM), without a hit: top-dose activity change, negative = inhibition, actives largely listed as inhibitors; 410,000 tested, 0.21% active; AID 624170; note: potency is the fitted concentration of half-maximal effect; % is set by controls: 0 for no effect and ±100 for the full control effect
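Compounds were pin-transferred onto hKGA, after which L-glutamine (1 mM solution) and a detection mix of glutamate oxidase, HRP and Amplex Red were added. Initial and 30 min RT fluorescence reads were collected.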
POLI inh – inhibitors of human DNA polymerase iota; Potency, µM (series often up to 115 µM), for inactives: at the top dose activity, negative = inhibition, hits mostly inhibitors; 390,000 tested, 1% active; Q9UNA4; Pol iota fluorescent replication assay, 10 min; AID 588590; note: potency is the fitted concentration of half-maximal effect
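Pol iota at 10 nM preincubated 15 min with compounds at room temperature; reaction started with fluorescent substrate, 50 nM final. Fluorescence read kinetically at 0 and 10 min; buffer-only wells as negative control.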
KAT2A inh – GCN5L2 (KAT2A) acetyltransferase inhibition. Q92830. GCN5L2 HAT assay, ThioGlo1 CoA-SH fluorescence. Potency, µM (series often up to 58.9 µM), for inactives: at the top dose activity change, negative = inhibition, most hits filed as inhibitors. 390,000 tested, 0.21% active; note: potency is the fitted concentration of half-maximal effect; % is set by controls: 0 for no effect and ±100 for the full control effect
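Free CoA generated was detected with ThioGlo1 (50uM) fluorescence at Ex340nm/Em540nm, read immediately and after 20 min at room temperature. Enzyme, 20 nM in HEPES pH 7.5 buffer, saw compounds 15 min before adding 75uM H3(1-25) peptide and 70uM acetyl-CoA.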
Pol eta inh-1 – DNA polymerase eta (human) inhibition. 390,000 tested, 1.2% active. Potency, µM (top dose mostly 114 µM), inactives show at the top dose activity change, negative = inhibition, usual class: inhibitors. Q9Y253. recombinant Pol eta, fluorescent DNA replication assay. AID 588591; note: potency is the fitted concentration of half-maximal effect; % is set by controls: 0 for no effect and ±100 for the full control effect
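Pol eta (10 nM) was preincubated with compounds for 15 min at room temperature, after which fluorescent replication substrate (50 nM final) was added to start the reaction. Fluorescence was read kinetically at 0 and 10 min.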
Pol kappa inh-1 – blocks human DNA polymerase kappa activity; Q9UBT6; purified Pol kappa, fluorescent DNA synthesis assay, 10 min; Potency, µM (series often up to 107 µM), inactives show at the top dose activity, negative = inhibition, most hits filed as inhibitors; 400,000 tested, 0.53% active; note: potency is the fitted concentration of half-maximal effect; % is set by controls: 0 for no effect and ±100 for the full control effect
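Inhibition of 10 nM Pol kappa is measured by a fluorescent read-out at 0 and 10 min following addition of 50 nM substrate (final), with a 15-min room-temperature compound preincubation.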
POLB inh – blocks human DNA polymerase beta activity; P06746; Pol beta primer extension/strand displacement, fluorescence kinetic; Potency, µM (top dose mostly 114 µM), without a hit: top-dose activity change, negative = inhibition, most hits filed as inhibitors; 340,000 tested, 1.3% active; note: potency is the fitted concentration of half-maximal effect; % is set by controls: 0 for no effect and ±100 for the full control effect
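Preincubation: enzyme (10 nM) with compound, 15 min, RT. Reaction: substrate added to 50 nM final. Reads: 0 and 10 min. Analysis: normalized, Hill fit.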
GALK confirm – galactokinase (human) inhibition, confirmation; shares compounds with Pol eta inh-1; purified GALK, Kinase-Glo ATP depletion luminescence; Potency, µM (highest dose often 115 µM), for the others: at the top dose activity, negative = inhibition, actives largely listed as inhibitors; 150 tested, 70% active; AID 2015
Redox cycling – generates H2O2 by redox cycling, flagging GALK artifacts. shares compounds with Pol eta inh-1. Phenol red-HRP H2O2 redox cycling, absorbance 600 nm. Potency, µM (doses to about 115 µM), without a hit: at the highest dose activity change, negative = H2O2 signal, actives largely listed as inhibitors. 150 tested, 40% active. AID 2035
HEK293 tox – counter-screen for GALK inhibitors: HEK293 cell cytotoxicity. shares compounds with Pol eta inh-1. HEK-293 viability, ATP luminescence (CellTiter-Glo), 24/48 h. Potency, µM (series often up to 46.1 µM), for inactives: top-dose activity change, negative = cytotoxicity, actives largely listed as inhibitors. 170 tested, 10% active; note: potency is the fitted concentration of half-maximal effect; % is set by controls: 0 for no effect and ±100 for the full control effect
Pol kappa inh-2 – Pol kappa (human) inhibition, cherry-pick confirmation; 920 tested, 76% active; Potency, µM, most hits filed as inhibitors; purified Pol-kappa, fluorescent strand-displacement substrate; shares compounds with Pol eta inh-1; note: potency is the fitted concentration of half-maximal effect
Pol eta inh-2 – Pol eta (human) inhibition, cherry-pick confirmation; Potency, µM, actives largely listed as inhibitors; shares compounds with Pol eta inh-1; 2,600 tested, 64% active; Pol eta primer extension, TAMRA/BHQ fluorescence, 10 min; note: potency is the fitted concentration of half-maximal effect
An asterisk follows results filed as active; ? = inconclusive; nt = not tested or not shown; [ ] = remark or other dose. Calls come from the whole dose curve; as a rule, active = well fitted curve in the direction sought with a large enough effect; inconclusive = small, poorly fitted or top-dose-only effect, or another doubt; inactive = no such curve, though single readings can be large; an effect the other way counts as inactive or inconclusive.

SMILES	GLS inhibitor	POLI inh	KAT2A inh	Pol eta inh-1	Pol kappa inh-1	POLB inh	HEK293 tox	others
CC(=O)NCC(=O)OCC(=O)c1ccc(C)c(C)c1	12.7%	-12.7%	-9.1%	9.4%	-0.8%	7.6%	nt
Cn1nc2c(c1C(=O)O)CCCC2	-11.7%	?	-1.3%	8.91µM*	?	?	nt	Pol eta inh-2=26.9*
COc1ccc(-n2c(-c3ccco3)nc3c(cnn3-c3ccccc3Cl)c2=O)cc1	2.7%	37.8%	-8.7%	-16.3%	-5.9%	-2.0%	nt
COc1cccc(N2CCN(C3C(=O)c4ccccc4N3C(C)=O)CC2)c1 (stereo not given)	12.0%	25.7%	-15.6%	-4.0%	-7.7%	0.7%	nt
Cc1ccncc1C(=O)O	nt	nt	-5.9%	nt	14.5%[60.1 µM]	nt	nt
Cc1cc(C)cc(-c2nnc(SCC(=O)c3ccc4c(c3)OCCO4)o2)c1	-1.2%	7.6%	-7.8%	-10.1%	-7.5%	1.4%	nt
CCOc1cc(CO)cc(Br)c1OCC(=O)O	?	?	nt	15.8µM*	-34.4%	nt	nt	Pol eta inh-2=84.9*
NS(=O)(=O)c1nn2cc(-c3ccccc3)nc2s1	nt	nt	0.0%	nt	-17.2%[60.1 µM]	nt	nt
CCn1c2ccccc2c2cc(NC(C)=O)ccc21	9.0%	5.1%	-3.9%	-2.8%	-7.3%	-0.3%	nt
CN(C)c1ccc(/C=C/C=C2/SC(=S)N(c3ccccc3)C2=O)cc1	23.2%	?	-0.2%	0.3%	-3.7%	37.1%	nt
Nc1nc(NCC2CCCO2)nc(NCC2CCCO2)c1[N+](=O)[O-] (stereo not given)	3.1%	5.2%	-5.8%	-25.0%	0.5%	39.2%	nt
CCOC(=O)c1c(NS(=O)(=O)c2ccc(Br)cc2)sc2c1CCC2	-29.1%	11.2µM*	nt	20µM*	79.4µM*	nt	nt	Pol eta inh-2=?
CCOC(=O)N1CCN(Cc2nc(-c3cccs3)no2)CC1	-1.2%	20.3%	-17.1%	-7.1%	4.0%	37.5%	nt
O=C(/C=C/c1ccco1)Nc1ccc(S(=O)(=O)N2CCOCC2)cc1	-2.5%	12.1%	-12.8%	-14.8%	-16.6%	-0.1%	nt
C/C=C1\COC(C(=O)NCCOCCO)(C(F)(F)F)C=C1C=C1CCCCC1 (stereo not given)	nt	7.9%	nt	nt	-4.5%	nt	nt
O=C(O)c1ccccc1NCc1ccncc1	0.0%	-11.3%	-3.3%	-5.1%	7.0%	31.0%	nt

High-throughput results from PubChem.
